PubChem BioAssay (NCATS)
Inconclusive results are not listed. The source made the active and inactive calls. The call rests on the fitted dose curve; in most records, active means well fitted curve in the direction sought with a large enough effect; inconclusive means small, poorly fitted or top-dose-only effect, or another doubt; inactive means no such curve, though single readings can be large; an effect the other way counts as inactive or inconclusive.

Tests used:
[1] = target: Metallo-beta-lactamase type 2 (Klebsiella pneumoniae) (UniProt C7C422); assay: qHTS to identify inhibitors of the New Delhi Metallo-beta-lactamase (NDM): assay validation screen against the NCATS LOPAC Collection (AID 1794843); settings: NDM-1 enzyme, nitrocefin hydrolysis, absorbance 485 nm; series mostly up to 38.4 µM;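 further: nitrocefin turnover by NDM-1 measured as 485 nm absorbance at plateau; on the % scale 0 is the no-effect control and ±100 the full control effect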
Method in brief: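 Nitrocefin hydrolysis (50 uM substrate stock) by NDM-1, 2 nM final, was followed by 485 nm absorbance after compound preincubation; buffer was 50 mM HEPES pH 7.0, 1 uM ZnSO4, 0.01% Tween20.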

[2] = target: Glutathione peroxidase 1 (Homo sapiens) (UniProt P07203); assay: Primary qHTS Assay for Inhibitors of Recombinant Selenoprotein Glutathione Peroxidase 1 (GPX1) (AID 1845191); settings: recombinant GPX1, GR-coupled NADPH fluorescence, 15 min; series mostly up to 48.8 µM; further: nearly all actives have a fitted effect of over 65% in size; on activity, negative = inhibition: on the % scale 0 is the no-effect control and ±100 the full control effect
Method in brief: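 GR-coupled assay: compounds preincubated 30 min at room temperature with GPX1, then reaction started with CHP; final 10 nM GPX1, 1 mM GSH, 0.5 mM CHP, 0.5 mM NADPH, 100 nM GR, 0.01% BSA, pH 7.5 Tris buffer. NADPH fluorescence (340/450 nm) read at 0 and 15 min.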

[3] = target: Phospholipid hydroperoxide glutathione peroxidase GPX4 (Homo sapiens) (UniProt P36969); assay: Primary qHTS Assay for Inhibitors of Recombinant Selenoprotein Glutathione Peroxidase 4 (GPX4) (AID 1845192); settings: recombinant GPX4, GR-coupled NADPH fluorescence, 15 min; series mostly up to 50 µM; further: nearly all actives have a fitted effect of over 65% in size; on activity change, negative = inhibition: on the % scale 0 is the no-effect control and ±100 the full control effect
Method in brief: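 GR-coupled assay: recombinant GPX4 preincubated 30 min with compound at room temperature; final 200 nM GPX4, 1 mM GSH, 0.5 mM cumene hydroperoxide, 0.5 mM NADPH, 100 nM GR, 0.01% BSA, pH 7.5 Tris. NADPH fluorescence (340/450 nm) read at 0 and 15 min.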

[4] = Quantitative High-Throughput drug screen in 47 multiple myeloma cell lines against the NCATS MIPE library collection: FR4_PLB cell viability assay (AID 1918924; further: nearly all actives have a fitted effect of over 35% in size; further: potency means the concentration at half of the fitted maximal effect); settings: FR4_PLB myeloma cells viability, CellTiter-Glo ATP, 48 h; series mostly up to 45.8 µM
Method in brief: (§1)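 Myeloma cell lines, 500 cells per well, exposed to MIPE 4.0 library compounds for 48 h at 37C, 5% CO2. Viability from ATP by CellTiter-Glo luminescence; normalised to DMSO (100%) and media-only (0%) wells.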

[5] = Quantitative High-Throughput drug screen in 47 multiple myeloma cell lines against the NCATS MIPE library collection: EJM_DSMZ cell viability assay (AID 1918926; further: nearly all actives have a fitted effect of over 30% in size; further: potency means the concentration at half of the fitted maximal effect); settings: EJM myeloma cell viability, CellTiter-Glo ATP, 48 h; series mostly up to 45.8 µM
Method in brief: (§2)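 Primary qHTS used for cherry-picking: cells at 500/well, library compounds for 48 h (37C, 5% CO2), luminescent ATP assay.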

[6] = Quantitative High-Throughput drug screen in 47 multiple myeloma cell lines against the NCATS MIPE library collection: AMO1_DSMZ cell viability assay (AID 1918927; further: nearly all actives have a fitted effect of over 30% in size; further: potency means the concentration at half of the fitted maximal effect); settings: AMO1 myeloma cells viability, CellTiter-Glo ATP luminescence, 48 h; series mostly up to 45.8 µM
Method in brief: as §2

[7] = Quantitative High-Throughput drug screen in 47 multiple myeloma cell lines against the NCATS MIPE library collection: ARP1_JJKsccF8 cell viability assay (AID 1918928; further: nearly all actives have a fitted effect of over 40% in size; further: potency means the concentration at half of the fitted maximal effect); settings: ARP1 myeloma cells viability, CellTiter-Glo ATP, 48 h; series mostly up to 45.8 µM
Method in brief: (§3)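 Luminescence from CellTiter-Glo, taken after 5 min at room temperature, reports cellular ATP as viability. Cells (500 per well) had been treated 48 h at 37 °C with MIPE 4.0 compounds, scaled between DMSO and medium-only controls.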

[8] = Quantitative High-Throughput drug screen in 47 multiple myeloma cell lines against the NCATS MIPE library collection: ARD_JJKsccE7 cell viability assay (AID 1918929; further: potency means the concentration at half of the fitted maximal effect); settings: ARD myeloma cell line viability, CellTiter-Glo, 48 h; series mostly up to 45.8 µM
Method in brief: as §2

[9] = Quantitative High-Throughput drug screen in 47 multiple myeloma cell lines against the NCATS MIPE library collection: Karpas620_DSMZ cell viability assay (AID 1918959); settings: Karpas620 myeloma viability, CellTiter-Glo ATP luminescence, 48 h; series mostly up to 45.8 µM; further: nearly all actives have a fitted effect of over 30% in size; further: potency means the concentration at half of the fitted maximal effect
Method in brief: as §1

[10] = Quantitative High-Throughput drug screen in 47 multiple myeloma cell lines against the NCATS MIPE library collection: KMM1_JCRB cell viability assay (AID 1918960); settings: KMM1 myeloma viability, CellTiter-Glo ATP luminescence, 48 h; series mostly up to 45.8 µM; further: nearly all actives have a fitted effect of over 30% in size; further: potency means the concentration at half of the fitted maximal effect;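 on viability (% of DMSO): 100% = DMSO-treated cells and 0% = medium-only wells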
Method in brief: as §3

[11] = Quantitative High-Throughput drug screen in 47 multiple myeloma cell lines against the NCATS MIPE library collection: KHM11_PLB cell viability assay (AID 1918962); settings: KHM11 myeloma cell viability, CellTiter-Glo ATP luminescence, 48 h; series mostly up to 45.8 µM; further: nearly all actives have a fitted effect of over 35% in size; further: potency means the concentration at half of the fitted maximal effect
Method in brief: as §1

[12] = Quantitative High-Throughput drug screen in 47 multiple myeloma cell lines against the NCATS MIPE library collection: JIM3_ECACC cell viability assay (AID 1918963; further: nearly all actives have a fitted effect of over 35% in size; further: potency means the concentration at half of the fitted maximal effect); settings: JIM3 myeloma viability, CellTiter-Glo ATP, 48 h; series mostly up to 45.8 µM
Method in brief: as §1

[13] = target: Luciferin 4-monooxygenase (Photinus pyralis) (UniProt P08659); assay: Primary firefly luciferase (FLuc) qHTS assay for identification of artifact compounds. (AID 1845220); settings: purified firefly luciferase, luminescence, 5 min; series mostly up to 54.1 µM; further: nearly all actives have a fitted effect of over 60% in size;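 on activity change, negative = inhibition: plate controls were DMSO vehicle for no effect and no enzyme for full effect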
Method in brief: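 D-luciferin and ATP (10 uM each, final) in Tris acetate buffer pH 7.6 were incubated with compounds for 15 min at room temperature. The reaction was started with 10 nM Photinus pyralis luciferase and luminescence read after 5 min. Percent inhibition was fitted to a 4-parameter Hill equation.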

[14] = Primary fluorescence-based thiol-reactive (MSTI) qHTS assay for identification of artifact compounds. (AID 1845221); settings: MSTI thiol-reactivity probe, 1 h; series mostly up to 53.8 µM;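 further: thiol-reactive compounds lower the probe fluorescence signal; nearly all actives have a fitted effect of over 65% in size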
Method in brief: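 Reactivity toward the thiol probe MSTI (4 uM) is scored by fluorescence at Ex/Em 525/598 nm after 1 h at room temperature. Acetyl-MSTI and MSTI define the activity scale.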

[15] = test system: Nanoluciferase (engineered Oplophorus gracilirostris luciferase); assay: Primary Nanoluciferase (NLuc) qHTS assay for identification of artifact compounds. (AID 1845222); settings: NLuc-conditioned medium, Nano-Glo luminescence, 5 min; series mostly up to 54.1 µM;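 further: 0% = DMSO and -100% = no enzyme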
Method in brief: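 Diluted conditioned medium from NLuc-expressing S16 cells treated with compounds for 15 min at room temperature, then Nano-Glo substrate added; luminescence read after 5 min. Percent inhibition versus no-enzyme and DMSO controls fitted to 4-parameter Hill equation.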

[16] = Primary redox qHTS assay for identification of artifact compounds. (AID 1845223); settings: Amplex Red/HRP redox cycling with DTT, fluorescence; series mostly up to 53.8 µM
Method in brief: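 Amplex Red (25 uM) and HRP (250 mU/mL) in HBSS, with compounds for 15 min, then 250 uM DTT for 30 min, room temperature, dark. Fluorescence 525/598 nm read; normalized to DMSO and 10 uM DA3003; Hill fit.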

[17] = Quantitative High-Throughput drug screen in 47 multiple myeloma cell lines against the NCATS MIPE library collection: Delta47_JCRB cell viability assay (AID 1918925; further: nearly all actives have a fitted effect of over 45% in size; further: potency means the concentration at half of the fitted maximal effect); settings: Delta47 myeloma viability, CellTiter-Glo ATP, 48 h; series mostly up to 45.8 µM
Method in brief: as §2

[18] = Quantitative High-Throughput drug screen in 47 multiple myeloma cell lines against the NCATS MIPE library collection: Karpas417_ECACC cell viability assay (AID 1918961); settings: Karpas417 myeloma viability, CellTiter-Glo ATP luminescence, 48 h; viability (% of DMSO): at 45.8 µM (top of the series) unless noted; further: potency means the concentration at half of the fitted maximal effect
Method in brief: as §1

Chain of Metallo-beta-lactamase type 2 (Klebsiella pneumoniae) (C7C422 whole entry, looked up): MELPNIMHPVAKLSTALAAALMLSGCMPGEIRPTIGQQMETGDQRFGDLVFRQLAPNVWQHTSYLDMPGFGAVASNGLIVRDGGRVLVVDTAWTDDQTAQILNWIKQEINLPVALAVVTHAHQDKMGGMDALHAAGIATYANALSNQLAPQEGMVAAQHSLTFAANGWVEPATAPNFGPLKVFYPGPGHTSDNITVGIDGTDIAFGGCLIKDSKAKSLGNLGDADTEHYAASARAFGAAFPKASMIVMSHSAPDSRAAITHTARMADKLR
Chain of Glutathione peroxidase 1 (Homo sapiens) (P07203 whole entry, looked up): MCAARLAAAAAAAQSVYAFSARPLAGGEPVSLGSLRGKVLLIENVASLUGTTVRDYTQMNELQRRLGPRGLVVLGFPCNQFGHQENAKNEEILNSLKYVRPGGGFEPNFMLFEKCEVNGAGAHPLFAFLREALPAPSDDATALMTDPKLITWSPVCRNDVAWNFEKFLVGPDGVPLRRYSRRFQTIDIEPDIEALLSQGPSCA
Chain of Phospholipid hydroperoxide glutathione peroxidase GPX4 (Homo sapiens) (P36969 whole entry, looked up): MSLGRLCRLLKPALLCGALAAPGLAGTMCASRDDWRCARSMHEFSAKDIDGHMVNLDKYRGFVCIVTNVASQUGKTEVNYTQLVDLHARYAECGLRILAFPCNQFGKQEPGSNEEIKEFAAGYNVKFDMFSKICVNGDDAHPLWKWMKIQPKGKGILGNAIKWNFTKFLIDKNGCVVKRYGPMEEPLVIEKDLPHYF

CCn1cc(C(=O)O)c(=O)c2cc(F)c(N3CCNC(C)C3)c(F)c21 (configuration not stated)
inactive: outcome [1] | Potency [2] | Potency [3] | Potency [4] | Potency [5] | Potency [6] | Potency [7] | Potency [8] | Potency [9] | Potency [10] | Potency [11] | Potency [12]

O=C(Nc1ccc(F)c(C(F)(F)F)c1)Nc1nnc(-c2ccncc2)s1
active: Potency [4] 3.32 µM | Potency [17] 2.96 µM | Potency [5] 5.9 µM
inactive: Potency [2] | Potency [3] | Potency [13] | Potency [14] | outcome [15] | outcome [16]

CCN(CC)CCCC(C)Nc1ccnc2cc(Cl)ccc12 (configuration not stated)
active: Potency [18] 0.0526 µM
inactive: outcome [1] | Potency [2] | Potency [3] | activity change, negative = inhibition [13] -3.19% [at 11.6 µM] | activity change, negative = thiol reactive [14] -0.305% [at 11.5 µM] | activity, negative = inhibition [15] 2.98% [at 11.6 µM] | redox activity (% of DA3003) [16] -9.33% [at 11.5 µM] | Potency [4] | Potency [17] | Potency [5] | Potency [10] | Potency [12]

CN([C@@H](Cc1ccc(OS(=O)(=O)c2cccc3cnccc23)cc1)C(=O)N1CCN(c2ccccc2)CC1)S(=O)(=O)c1cccc2cnccc12
inactive: Potency [2] | Potency [3]

O=c1n(CCCN2CCN(c3cccc(Cl)c3)CC2)nc2ccccn12
inactive: outcome [1] | Potency [2] | Potency [3] | Potency [17] | Potency [5] | Potency [6] | Potency [7] | Potency [10] | Potency [11] | Potency [12]

CNC(=O)c1ccc(C)c(-n2c(C)cc(OCc3ccc(F)cc3F)c(Br)c2=O)c1
active: Potency [17] 14.8 µM | Potency [5] 20.9 µM | Potency [6] 16.6 µM | Potency [10] 4.69 µM | Potency [12] 16.6 µM
inactive: Potency [2] | Potency [3] | Potency [13] | Potency [14] | outcome [15] | outcome [16]

CCc1cncnc1N1CCN(Cc2nc3ccc(C(F)(F)F)cc3[nH]2)CC1
inactive: outcome [1] | Potency [2] | Potency [3] | Potency [13] | Potency [14] | outcome [15] | outcome [16] | Potency [18]
active: Potency [17] 13.2 µM | Potency [6] 6.62 µM | Potency [10] 2.64 µM | Potency [12] 20.9 µM

CC(C)(N)C(=O)N[C@H](COCc1ccccc1)C(=O)N1CCC2(CC1)CN(S(C)(=O)=O)c1ccccc12
active: Potency [4] 16.6 µM | Potency [17] 7.43 µM | Potency [11] 18.7 µM | Potency [12] 7.43 µM
inactive: Potency [2] | Potency [3] | Potency [13] | Potency [14] | outcome [15] | outcome [16] | Potency [6] | Potency [8] | Potency [9] | Potency [10] | Potency [18]

CC[C@H](Nc1ncnc2nc[nH]c12)c1nc2cccc(F)c2c(=O)n1-c1ccccc1
active: Potency [4] 20.9 µM | Potency [17] 5.26 µM | Potency [5] 14.8 µM | Potency [11] 4.69 µM | Potency [12] 16.6 µM
inactive: Potency [2] | Potency [3] | outcome [13] inactive [at 11.6 µM] | activity change, negative = thiol reactive [14] 52.7% [at 11.5 µM] | activity, negative = inhibition [15] -6.53% [at 11.6 µM] | redox activity (% of DA3003) [16] 6.84% [at 11.5 µM] | Potency [6] | Potency [10] | Potency [18]

O=C(NOC[C@H](O)CO)c1ccc(F)c(F)c1Nc1ccc(I)cc1F
inactive: Potency [2] | Potency [3] | Potency [13] | Potency [14] | outcome [15] | outcome [16] | Potency [4] | Potency [5]
active: Potency [17] 0.0118 µM | Potency [9] 0.0469 µM | Potency [10] 0.0187 µM | Potency [18] 0.0469 µM | Potency [11] 0.0132 µM | Potency [12] 0.166 µM

C[C@H](NC(=O)Cc1cc(F)cc(F)c1)C(=O)N[C@@H]1C(=O)N(C)c2ccccc2-c2ccccc21
inactive: Potency [2] | Potency [3] | Potency [13] | Potency [14] | outcome [15] | outcome [16] | Potency [9] | Potency [10]
active: Potency [17] 7.43 µM | Potency [12] 18.7 µM

Cc1n[nH]c(C)c1Cc1sc2c(c1C(=O)N1C[C@H](O)CO1)c(=O)n(C)c(=O)n2CC(C)C
active: Potency [10] 0.0118 µM | Potency [18] 0.0209 µM
inactive: Potency [2] | Potency [3] | Potency [13] | Potency [14] | outcome [15] | outcome [16] | Potency [4] | Potency [17] | Potency [5] | Potency [8] | Potency [9] | Potency [11] | Potency [12]

O=C(c1cc(Cc2n[nH]c(=O)c3ccccc23)ccc1F)N1CCN(C(=O)C2CC2)CC1
inactive: Potency [2] | Potency [3] | Potency [13] | Potency [14] | outcome [15] | outcome [16] | Potency [4] | Potency [7] | Potency [9]

CCC(C)N(C)C(=O)c1cc2ccccc2c(-c2ccccc2Cl)n1 (configuration not stated)
inactive: outcome [1] | Potency [2] | Potency [3] | Potency [4] | Potency [17] | Potency [5] | Potency [11]

COc1ccc(CCN2CCN(CCCc3ccccc3)CC2)cc1OC
inactive: Potency [2] | Potency [3] | Potency [13] | Potency [14] | outcome [15] | outcome [16] | Potency [4] | Potency [5] | Potency [12]
active: Potency [8] 13.2 µM

CN(C)c1ccc(C2Nc3ccc4ccccc4c3C3=C2C(=O)CC(C)(C)C3)cc1Br (configuration not stated)
inactive: Potency [2] | Potency [3] | Potency [13] | Potency [14] | outcome [15] | outcome [16] | Potency [8]
active: Potency [17] 2.35 µM | Potency [10] 4.69 µM

CC(C)C[C@H](NC(=O)[C@@H](O)[C@H](N)Cc1ccccc1)C(=O)O
inactive: outcome [1] | Potency [2] | Potency [3] | Potency [6] | Potency [9] | Potency [10]
active: Potency [17] 20.9 µM | Potency [7] 16.6 µM | Potency [11] 20.9 µM | Potency [12] 18.7 µM
